# Source: ChEMBL document CHEMBL3433997, “St. Jude Leishmania screening dataset” (2016)
# Values joined by “and” are separate entries in the source; they are usually repeats but may differ in a detail not shown here. Equal values may be shown once.
# Target: Hexose transporter 1 (Plasmodium falciparum) (UniProt O97467)
# Assay: ST_JUDE_LEISH: Cytotoxicity at 2uM final concentration against transgenic Leishmania Mexicana promastigotes LmPfHT that are glucose transport deficient and complemented with the Plasmodium falciparum hexose transporter. Activity is measured by DNA content using SYBR green in vitro
# Assay type: functional
row,SMILES,inhibition
1,CN(C)c1ccc(C(c2ccc(N(C)C)cc2)c2cc([N+](=O)[O-])ccc2Cl)cc1,0.82%
2,c1cc(-c2ccc(CN3CCN(c4ccncc4)CC3)cc2)cc(-c2nc3ccccc3[nH]2)c1,3.51%
3,CN=c1nc(NN=Cc2ccccc2Cl)[nH]c(=Nc2cccc(C(F)(F)F)c2)[nH]1,8.1%
4,O=C(Nc1cccc(-c2cccc(-c3nc4ccccc4[nH]3)c2)c1)c1ccncc1,4.7%
5,COCC(C)n1c(SCC(=O)Nc2cc(C(F)(F)F)ccc2Cl)nc2ccccc2c1=O (stereo not given),4.88%
6,CC(=O)Nc1ccc(C(=O)Nc2cccc(-c3cccc(-c4nc5cccc(C)c5[nH]4)c3)c2)cn1,3.64%
7,CC(NC(=O)c1ccc(O)c(-c2ccc(Cl)c(Cl)c2)c1)C(=O)NCCN1CCOCC1 (stereo not given),2.13%
8,CN(C)c1ccc(NC2=NC(N)=NC(C)(C)N2)cc1,1.5%
9,O=C(Nc1ccc(-c2cccc(-c3nc4ccccc4[nH]3)c2)cc1)c1cnn2cccnc12,2.12%
10,NC(=O)Nc1ccc2cn[nH]c2c1,0.57%
11,COc1ccc2nccc([C@@H](O)CN3CCC(NS(=O)(=O)c4cc5c(cc4Cl)SCC(=O)N5)CC3)c2c1,1.6%
12,OC(c1cc(C(F)(F)F)nc2c(F)cccc12)C1CCCCN1 (stereo not given),1.52%
13,COc1ccc(N2CCN(CCc3ccc(NC(=O)c4ccc([N+](=O)[O-])cc4)cc3)CC2)c(OC)c1,6.72%
14,CO[C@H](C)[C@H](NC(=O)[C@H](CC(C)C)[C@H](CCC(F)(F)F)N(O)C=O)C(=O)Nc1nccs1,4.95%
15,OCc1c(Cl)cc(Cl)cc1CNCCCNc1nc2ccccc2[nH]1,6.27%
16,CC(C)CNC(=O)c1ccnc(-c2ccc(CNCCCc3ccccc3)cc2)c1,3.19%
17,Cc1cc(N2CC=CCC2)nc(NC(=N)Nc2ccc(Cl)cc2)n1,7.74%
18,O=C(Nc1cccc(C(F)(F)F)c1)NC1CCN(c2ccnc3cc(Cl)ccc23)CC1,1.64%
19,COc1ccc(NCc2cccc(-c3cccc(CNCCc4ccccc4)c3)c2)cc1,0.51%
20,COC(=O)c1ccc(OCC(C)NCC(O)c2cccc(C(F)(F)F)c2)cc1 (stereo not given),8.32%
21,Cc1cc(=O)c(-c2ccc(Oc3cccc(C(F)(F)F)c3)cc2)c(C)[nH]1,2% and 2.11%
22,COc1c(C=NNc2nc(=Nc3ccccc3)[nH]c(=Nc3ccccc3)[nH]2)ccc(Br)c1O,11.7%
23,CC(=O)Nc1ncc(C(=O)Nc2cccc(-c3cccc(-c4nc5cccc(C)c5[nH]4)c3)c2)s1,2.86%
24,CC(C)(C)c1ccc(NC(=O)N[C@@H]2CCN(c3ccnc4ccccc34)C2)cc1,-0.25%
25,CCOC(=O)c1c(-c2ccccc2)nc2c(sc3ccccc32)c1O,5.15%

# Target: Glucose transporter (Leishmania mexicana) (UniProt O61059)
# Assay: ST_JUDE_LEISH: Cytotoxicity at 2uM final concentration against transgenic Leishmania Mexicana promastigotes LmGT2 that are glucose transport deficient and complemented with the L. Mexicana glucose transporter 2. Activity is measured by DNA content using SYBR green in vitro
# Assay type: functional
row,SMILES,inhibition
1,CC(C)Nc1ccc(Nc2ccnc3cc4ccccc4cc23)cc1,0.5%
2,O=C(/C=C/c1ccc(Cl)c(Cl)c1)NCCCCCN1CCCC(CNC(=O)/C=C/c2ccccc2)C1 (stereo not given),-0.59%
3,O=C(NC1CCN(c2ccnc3cc(Cl)ccc23)C1)c1ccc(F)cc1F (stereo not given),2.89%
4,O=S(=O)(c1csc2ccccc12)N(CCC(O)(C(F)(F)F)C(F)(F)F)Cc1cccc(O)c1,-4.98%
5,COc1cc(Cl)c(C)cc1-n1cc(C(=O)c2cc(Br)ccc2O)cc(C#N)c1=O,0.03%
6,COc1ccc2ncc(F)c(CCN3CCC(NCc4cc(Br)c5c(c4)OCCO5)CC3)c2n1,14.3%
7,O=C(N1CCN(c2cccc(C(F)(F)F)c2)CC1)C(Cl)(Cl)Cl,1.47%
8,CC(=O)Nc1ccc(C(=O)Nc2cccc(-c3ccc(-c4nc5cc(F)ccc5[nH]4)cc3)c2)cn1,0.38%
9,Cc1cc(N[C@@H](Cc2ccccc2)C(=O)Nc2ccccc2)nc(NCCc2cccnc2)n1,9.02%
10,CC(=O)Nc1ccc(CN2CCc3ccc(NS(=O)(=O)c4cccc(OCc5ccc(Cl)cc5)c4)cc3CC2)s1,0.54%
11,CC(CON1C(N)=NC(N)=NC1(C)C)Cc1ccc(Cl)cc1Cl (stereo not given),-0.29%
12,c1ccc(-c2cc(NCCNc3cc(-c4ccccc4)nc4ccccc34)c3ccccc3n2)cc1,15.2%
13,COc1ccc(CN(C)CCOc2ccc(NC(=O)c3cccc4c(=O)cc(-c5ccccc5)[nH]c34)cc2)cc1OC,1.24%
14,Nc1c(Cl)cc(C(O)CNCCCCCCCCCc2ccccn2)cc1Cl (stereo not given),0.6%
15,COc1ccc(NC(=O)N2CCCN(CCCCCNC(=O)/C=C/c3ccc(C(F)(F)F)cc3)CC2)cc1Cl,2.8%
16,CN(C)c1ccc(C(c2ccc(N(C)C)cc2)c2cc([N+](=O)[O-])ccc2Cl)cc1,-3.09%
17,c1cc(-c2ccc(CN3CCN(c4ccncc4)CC3)cc2)cc(-c2nc3ccccc3[nH]2)c1,2.1%
18,CN=c1nc(NN=Cc2ccccc2Cl)[nH]c(=Nc2cccc(C(F)(F)F)c2)[nH]1,4.76%
19,O=C(Nc1cccc(-c2cccc(-c3nc4ccccc4[nH]3)c2)c1)c1ccncc1,0.44%
20,COCC(C)n1c(SCC(=O)Nc2cc(C(F)(F)F)ccc2Cl)nc2ccccc2c1=O (stereo not given),2.72%

row,SMILES,inhibition
1,CC(=O)Nc1ccc(C(=O)Nc2cccc(-c3cccc(-c4nc5cccc(C)c5[nH]4)c3)c2)cn1,1.41%
2,CC(NC(=O)c1ccc(O)c(-c2ccc(Cl)c(Cl)c2)c1)C(=O)NCCN1CCOCC1 (stereo not given),3.62%
3,CN(C)c1ccc(NC2=NC(N)=NC(C)(C)N2)cc1,0.7%
4,O=C(Nc1ccc(-c2cccc(-c3nc4ccccc4[nH]3)c2)cc1)c1cnn2cccnc12,-0.16%
5,NC(=O)Nc1ccc2cn[nH]c2c1,0.33%
6,COc1ccc2nccc([C@@H](O)CN3CCC(NS(=O)(=O)c4cc5c(cc4Cl)SCC(=O)N5)CC3)c2c1,-0.41%
7,OC(c1cc(C(F)(F)F)nc2c(F)cccc12)C1CCCCN1 (stereo not given),1.48%
8,COc1ccc(N2CCN(CCc3ccc(NC(=O)c4ccc([N+](=O)[O-])cc4)cc3)CC2)c(OC)c1,6.07%
9,CO[C@H](C)[C@H](NC(=O)[C@H](CC(C)C)[C@H](CCC(F)(F)F)N(O)C=O)C(=O)Nc1nccs1,3.68%
10,OCc1c(Cl)cc(Cl)cc1CNCCCNc1nc2ccccc2[nH]1,1.01%
11,CC(C)CNC(=O)c1ccnc(-c2ccc(CNCCCc3ccccc3)cc2)c1,2.74%
12,Cc1cc(N2CC=CCC2)nc(NC(=N)Nc2ccc(Cl)cc2)n1,6.89%
13,O=C(Nc1cccc(C(F)(F)F)c1)NC1CCN(c2ccnc3cc(Cl)ccc23)CC1,-1.47%
14,COc1ccc(NCc2cccc(-c3cccc(CNCCc4ccccc4)c3)c2)cc1,-1.32%
15,COC(=O)c1ccc(OCC(C)NCC(O)c2cccc(C(F)(F)F)c2)cc1 (stereo not given),8.64%
16,Cc1cc(=O)c(-c2ccc(Oc3cccc(C(F)(F)F)c3)cc2)c(C)[nH]1,1.32% and -2.73%
17,COc1c(C=NNc2nc(=Nc3ccccc3)[nH]c(=Nc3ccccc3)[nH]2)ccc(Br)c1O,9.27%
18,CC(=O)Nc1ncc(C(=O)Nc2cccc(-c3cccc(-c4nc5cccc(C)c5[nH]4)c3)c2)s1,2.45%
19,CC(C)(C)c1ccc(NC(=O)N[C@@H]2CCN(c3ccnc4ccccc34)C2)cc1,0.79%
20,CCOC(=O)c1c(-c2ccccc2)nc2c(sc3ccccc32)c1O,5.35%
